In PubChem BioAssay AID588790 (National Center for Advancing Translational Sciences (NCATS), 2011):
Screen size: about 1,200 compounds; about 85 (7%) were called active. What follows is part of a selection rich in actives, with near analogues and random picks from the rest. Unmarked numbers belong to inactive results. Calls follow the shape of the full dose curve.

target: Beta-2 adrenergic receptor (Homo sapiens) (UniProt P07550); test: qHTS assay of beta-arrestin-biased ligands of beta2-adrenergic receptor: Hit Validation with GloSensor; conditions: W9-Glo22F cells, GloSensor cAMP luminescence, beta2AR agonism; series mostly up to 46.1 µM; activation: at the top concentration; as to activation: 0% is about no effect
Source text: The concept of biased agonism is an emerging concept of molecular pharmacology which proposes that seven transmembrane receptors (7TMRs) or G protein-coupled receptors (GPCRs), exist in multiple signaling conformations and complexes and that ligands (either agonists or antagonists) can induce signaling biased responses for distinct signal transduction cascades.
Furthermore, accumulating evidence over the last decade has drawn attention to a novel function of beta-arrestins as signal transducers that scaffold various signaling molecules upon activation of 7TMRs. […] This beta-arrestin-biased signaling presumably leads to distinct physiological outcomes from those by G protein activation.
Additionally, the active receptor conformations which […] on this beta-arrestin signaling are likely different from those activating G protein signaling
The goal of this screening project is to discover and optimize novel beta-arrestin-biased ligands for beta2-AR signaling. A luminescent cell-based assay for beta2-AR-mediated agonism, known as the Tango assay, has been validated in which ligand binding of a recombinant beta2-AR and subsequent recruitment of a recombinant beta-arrestin lead to the release of the transcriptional activator tTA, which upregulates transcription of a tTA-responsive luciferase gene. […] After compounds were identified in this primary screen, they were tested in a counter screen that used luminescence as measure through the GloSensor reagent.
NIH Molecular Libraries Probe Production Network [MLPCN]
NIH Chemical Genomics Center [NCGC]
PI: Bryan Roth (UNC) and Bob Lefkowitz (Duke)
2 uL of W9-Glo22F cells are dispensed into a white 1536-well plate. They are incubated overnight at 37 deg C at 5% CO2. 23 nL of compounds and controls are pinned into the wells. Then 2 uL of GloSensor is added and the plate is incubated for 10 min at room temperature.The plates are then read on the ViewLux for luminescence.
Potency is read from the fitted curve at half-maximal effect.

Sequence of Beta-2 adrenergic receptor (Homo sapiens) (P07550 whole entry, looked up): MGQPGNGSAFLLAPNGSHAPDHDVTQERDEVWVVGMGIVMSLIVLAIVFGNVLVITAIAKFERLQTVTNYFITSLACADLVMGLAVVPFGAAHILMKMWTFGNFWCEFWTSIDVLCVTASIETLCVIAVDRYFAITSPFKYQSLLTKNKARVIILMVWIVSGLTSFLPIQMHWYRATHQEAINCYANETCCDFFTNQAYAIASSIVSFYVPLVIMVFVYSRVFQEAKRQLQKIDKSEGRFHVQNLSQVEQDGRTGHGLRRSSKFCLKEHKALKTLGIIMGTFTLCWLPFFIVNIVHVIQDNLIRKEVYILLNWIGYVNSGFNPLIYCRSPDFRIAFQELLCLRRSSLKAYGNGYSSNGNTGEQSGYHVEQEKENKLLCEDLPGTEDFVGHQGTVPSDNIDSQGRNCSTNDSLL

Structure (SMILES) | activation | Potency
O=C1NC(=O)N(Cc2ccccc2)C(=O)/C1=C/C=C/c1ccco1 | -0.857% | –
COc1cccc(C(=O)C2CCCN(Cc3cccc(C)n3)C2)c1 (stereo not given) | -0.153% | –
COC(=O)C1=C(c2ccc(-c3ccccc3)c(F)c2)C[C@@H]2CC[C@H]1N2C(=O)NCCOc1ccc(OC)cc1 | -2.33% | –
COC(=O)C1=C(c2ccc(OCc3ccccc3)cc2)C[C@@H]2CC[C@H]1N2C(=O)NCc1ccc(OC)c(OC)c1 | – | 4.11 µM (active)
COC(=O)C1=C(c2ccc(F)cc2F)C[C@@H]2CC[C@H]1N2C(=O)NCCNC(C)=O | -2.33% | –
COC(=O)C1=C(c2ccc(-c3ccccc3)c(F)c2)C[C@@H]2CC[C@H]1N2C(=O)NCc1ccco1 | -2.33% | –
O=c1c2ccccc2nc(/C=C/c2ccc(O)c(O)c2)n1-c1ccccc1 | – | 32.6 µM (active)
c1cncc(C2Nc3cccc4cccc(c34)N2)c1 | 0% | –
COc1cccc(OCc2cc(C(=O)N3C[C@H]4C[C@@H](C3)c3cccc(=O)n3C4)no2)c1 | 0.306% | –
COC(=O)C1=C(c2ccc(OCc3ccccc3)cc2)C[C@@H]2CC[C@H]1N2C(=O)NCc1cccc(OC)c1 | -1.16% | –
COC(=O)C1=C(c2ccc(OCc3ccccc3)cc2)C[C@@H]2CC[C@H]1N2C(=O)NCc1cccc(C(F)(F)F)c1 | -2.33% | –
CNCC(O)c1ccc(OC(=O)C(C)(C)C)c(OC(=O)C(C)(C)C)c1 (stereo not given) | – | 0.259 µM (active)
COC(=O)C1=C(c2ccc(OC)c(OC)c2)C[C@@H]2CC[C@H]1N2C(=O)NCc1cccc2ccccc12 | 0% | –
Clc1ccc2c(c1)C(c1ccccc1Cl)=NCc1nnc(N3CCN(CCOc4ccccc4)CC3)n1-2 | 0.153% | –
OC12ONC(c3ccccn3)C1N1CCC2CC1 (stereo not given) | 1.16% | –
